Source: PubChem BioAssay (National Center for Advancing Translational Sciences (NCATS))
Hits are enriched below; roughly 0.39% of the tested compounds scored in any of these assays.
Pin1 inh: qHTS Assay to Find Inhibitors of Pin1; Peptidyl-prolyl cis-trans isomerase NIMA-interacting 1 (Homo sapiens), Q13526; Pin1 FP peptide displacement, HiFluor488, 10 min; Potency, µM (titrated, usually from 115 µM), for the others: at the top dose activity, negative = inhibition, hits mostly inhibitors; hit rate 0.009% among 390,000; active means well fitted inhibition curve with a large enough effect in the polarisation, with a control signal flat, not every such curve was filed as active; inconclusive means small, poorly fitted or top-dose-only effect, or effect the other way, or a change in a side signal; inactive means no such curve, though single readings can be large or run the other way; the % refers to the polarisation; further: on the % scale 0 is the no-effect control and ±100 the full control effect
Target sequence (Q13526 whole entry, looked up): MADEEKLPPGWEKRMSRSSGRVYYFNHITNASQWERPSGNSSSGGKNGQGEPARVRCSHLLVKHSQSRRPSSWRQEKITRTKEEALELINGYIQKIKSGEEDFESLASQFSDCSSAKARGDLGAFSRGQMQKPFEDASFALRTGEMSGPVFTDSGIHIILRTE
PKM2 act: qHTS Assay for Activators of Human Muscle isoform 2 Pyruvate Kinase; hit rate 0.34% among 260,000; purified PKM2, Kinase-Glo ATP luminescence, activation; response scale: 0% is enzyme alone, no compound; Potency, µM (highest dose often 57.5 µM), without a hit: top-dose activation, most hits filed as activators; AID 1631, 2009; Pyruvate kinase PKM (Homo sapiens), P14618; further: on the % scale 0 is the no-effect control and ±100 the full control effect; nearly all actives have a fitted effect of over 55% in size
Target sequence (P14618 whole entry, looked up, canonical isoform): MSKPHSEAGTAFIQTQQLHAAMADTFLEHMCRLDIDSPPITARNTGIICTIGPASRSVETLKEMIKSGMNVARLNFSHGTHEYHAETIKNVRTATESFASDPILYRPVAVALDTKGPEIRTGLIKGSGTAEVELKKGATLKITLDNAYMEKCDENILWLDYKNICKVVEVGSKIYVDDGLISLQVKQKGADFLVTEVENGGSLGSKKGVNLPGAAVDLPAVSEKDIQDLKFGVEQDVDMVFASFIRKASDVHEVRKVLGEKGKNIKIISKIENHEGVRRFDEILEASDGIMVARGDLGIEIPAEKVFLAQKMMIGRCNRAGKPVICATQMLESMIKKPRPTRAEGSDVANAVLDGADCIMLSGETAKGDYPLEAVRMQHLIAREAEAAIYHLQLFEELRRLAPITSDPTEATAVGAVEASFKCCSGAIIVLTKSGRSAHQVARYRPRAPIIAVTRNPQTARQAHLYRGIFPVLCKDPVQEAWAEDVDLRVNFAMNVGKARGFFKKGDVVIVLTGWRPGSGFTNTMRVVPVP
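hPK-M2, >95% pure; 0.1 mM ADP / 0.5 mM PEP final; imidazole pH7.2 buffer w/ 7 mM MgCl2, 50 mM KCl; 1 h RT; Kinase-Glo lum. Intermediate enzyme activity for dual inhibitor/activator qHTS.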
PTAP TSG101 blk: qHTS Assay for Iinhibitors of HIV-1 Budding by Blocking the Interaction of PTAP/TSG101; Fluorescence polarization, FITC-PTAP peptide / Tsg101 binding; Potency, µM (series often up to 115 µM), without a hit: at the top dose activity change, negative = inhibition, usual class: inhibitors; 340,000 tested, under 10 active; AID 493005, 2010; active means well fitted inhibition curve with a large enough effect in the main read-out, with a control signal flat, not every such curve was filed as active; inconclusive means small, poorly fitted or top-dose-only effect, or effect the other way, or a change in a side signal; inactive means no such curve, though single readings can be large or run the other way; further: % of control where 0% means no effect
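Tsg101 binding domain (10 uM final) was mixed with compound and a FITC-labeled PTAP peptide (50 nM final) in HEPES pH 7.5 buffer with NaCl, Tween 20, EDTA and TCEP; fluorescence polarization was read after 20 min at r.t.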
AT treatment: qHTS Assay for Identifying a Potential Treatment of Ataxia-Telangiectasia; F2112 A-T fibroblasts, KAP-1 phosphorylation AlphaLISA; neocarzinostatin DNA damage 30 min before lysis; Potency, µM (top dose mostly 57.5 µM), for inactives: at the highest dose activation, most hits filed as activators; hit rate 0.19% among 320,000; further: % of control where 0% means no effect; nearly all actives have a fitted effect of over 45% in size
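ATM-like activity read as KAP-1 phosphorylation via AlphaLISA donor/acceptor antibody pairs after lysis and 6 hr at 25C. Cells were ATM-null patient fibroblasts (F2112, hTERT), dosed 60 min, then exposed to the DSB inducer NCS for 30 min.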
* marks the source's active call; other numbers are inactive results; [ ] = another dose, or the depositor's remark. Unless noted, the call rests on the fitted dose curve; in most records, active means well fitted activation curve with a large enough effect; inconclusive means small, poorly fitted or top-dose-only effect; inactive means no such curve, though single readings can be large or run the other way. Potency means the concentration at half of the fitted maximal effect.

Results for O=c1c2cc3ccccc3n2cnn1Cc1ccccc1F ?
Pin1 inh: 2%; PKM2 act: 7%; PTAP TSG101 blk: -1%; AT treatment: 24%

How did O=C(Nc1ccc(Cl)cc1)c1csc(-c2ccncc2)n1 do in these assays?
Pin1 inh: 46%; PKM2 act: -2%; PTAP TSG101 blk: 0%; AT treatment: 2%

Results for CCCS(=O)(=O)Nc1c(C(=O)OC)[nH]c2ccccc12 ?
Pin1 inh: 54%; PKM2 act: 5%; PTAP TSG101 blk: -1%; AT treatment: -3%

How did COc1ccc(S(=O)(=O)N2CCN(C(=O)c3cccs3)CC2)cc1 do in these assays?
Pin1 inh: 1%; PKM2 act: 14µM*; PTAP TSG101 blk: -3%; AT treatment: 6%

Results for Cc1ccc([N+](=O)[O-])c(OCCn2cnc3ccccc32)c1 ?
Pin1 inh: 6%; PKM2 act: 8.9µM*; PTAP TSG101 blk: 0%; AT treatment: 2%

Results for CCOC(=O)N1CCN(C(=O)CCc2nc3sc4c(c3c(=O)[nH]2)CCCC4)CC1 ?
Pin1 inh: 5%; PKM2 act: -4%; PTAP TSG101 blk: 2%; AT treatment: 10µM*

What do the screens show for `CCCn1nc(NC(C)=O)c2cc3cccc(C)c3nc21`?
Pin1 inh: -4%; PTAP TSG101 blk: -1%; AT treatment: 14µM*

How did Cc1ccc(NS(=O)(=O)c2ccc3c(c2)CC(=O)N3)cc1C do in these assays?
Pin1 inh: -1%; PKM2 act: 14µM*; PTAP TSG101 blk: 0%; AT treatment: 13%

How did CC1=NN(c2ccc(C)c(C)c2)C(=O)/C1=C\C=C\c1ccc([N+](=O)[O-])o1 do in these assays?
PKM2 act: 2%; PTAP TSG101 blk: -4%; AT treatment: 32µM*

What do the screens show for `O=C1c2ccccc2C(=O)N1c1noc2ccccc12`?
Pin1 inh: 2%

Results for CCCc1nc2sc3ccccc3c(=O)c2c(=O)n1Cc1ccco1 ?
Pin1 inh: inconclusive; PKM2 act: 14µM*; PTAP TSG101 blk: -10%; AT treatment: 1%

Results for O=C1CCc2cc(S(=O)(=O)Nc3ccc4ncccc4c3)ccc2N1 ?
Pin1 inh: 7%

How did c1nc(NCCc2cnc[nH]2)c2ccc(-c3ccc4c(c3)OCO4)cc2n1 do in these assays?
Pin1 inh: 6%

How did COc1cc(NC(=O)C(OC(=O)CNC(=O)c2ccccc2)c2ccccc2)c(OC)cc1Cl (stereo not drawn) do in these assays?
Pin1 inh: 0%

How did CN1CCN(c2ccc(Nc3nn4c(=O)c5ccccc5nc4s3)cc2)CC1 do in these assays?
Pin1 inh: -34%

What do the screens show for `Cc1nc2sccn2c(=O)c1S(=O)(=O)Nc1cccc(Cl)c1C`?
Pin1 inh: 0%; PKM2 act: 7.1µM*; PTAP TSG101 blk: -3%; AT treatment: -5%

How did O=S1(=O)N=C(Oc2cccc(Cl)c2)c2ccccc21 do in these assays?
Pin1 inh: -6%[163 µM]

How did O=C(CCc1nc2ccccc2s1)N1CCN(S(=O)(=O)c2cccs2)CC1 do in these assays?
Pin1 inh: 5%; PKM2 act: inconclusive; PTAP TSG101 blk: -3%; AT treatment: 8%

What do the screens show for `Cc1oc2c(C)c(O)ccc2c(=O)c1N1C(=O)c2ccccc2C1=O`?
Pin1 inh: 0%; PKM2 act: 6%; PTAP TSG101 blk: 0%; AT treatment: 2%

How did COc1ccc(/C=C2/SC(=S)N(Cc3ccccc3)C2=O)cc1O do in these assays?
Pin1 inh: 12%; PTAP TSG101 blk: -2%; AT treatment: 40µM*

Results for Nc1ccc(S(=O)(=O)N2CCN(S(=O)(=O)c3ccc4c(c3)OCCO4)CC2)cc1 ?
Pin1 inh: 4%

How did N#CCC(=O)N/N=C/c1ccc(N2N=C(c3ccccc3)CC2c2ccccc2)cc1 (stereo not drawn) do in these assays?
Pin1 inh: inconclusive; PKM2 act: -8%; PTAP TSG101 blk: 0%; AT treatment: 32µM*

Results for N#Cc1nc(Nc2ccc(-c3ccccc3)cc2)nc(NC2CCCC2)n1 ?
Pin1 inh: 20%

What do the screens show for `CN(C)c1ccc(-c2cc[nH]c(=O)c2N)cc1`?
Pin1 inh: -1%

How did CCN(CC)c1ccc2c(C)cc(=O)oc2c1 do in these assays?
Pin1 inh: 1%; PTAP TSG101 blk: -2%; AT treatment: 32µM*

Results for C/C=C/C=C\C(=O)Nc1cccc(C2=NOC3(C2)C[C@H](C(N)=O)N(C(=O)CC#N)C3)c1 (stereo partly drawn) ?
Pin1 inh: 17%; PKM2 act: 20µM*; PTAP TSG101 blk: -7%; AT treatment: 3%

Results for Cc1ccc(S(=O)(=O)N2CCN(C(=O)CCN3C(=O)c4ccccc4C3=O)CC2)cc1C ?
Pin1 inh: 10%; PKM2 act: 5.6µM*; PTAP TSG101 blk: 0%; AT treatment: 6%

What do the screens show for `O=C(NCc1ccccc1)c1csc(-c2cccnc2)n1`?
Pin1 inh: 6%; PKM2 act: -10%; PTAP TSG101 blk: 1%; AT treatment: 2%

How did COC(=O)N1C(=O)[C@@](c2ccccc2)(C2CCCC2)N1C(=O)OC do in these assays?
Pin1 inh: 0%; PKM2 act: -12%; PTAP TSG101 blk: -7%; AT treatment: 25µM*

What do the screens show for `COc1ccc(S(=O)(=O)N2CCC(n3cnc4ccccc43)CC2)cc1`?
Pin1 inh: -3%; PKM2 act: 16µM*; PTAP TSG101 blk: -4%; AT treatment: -1%

What do the screens show for `CC1CCCCN1C(=O)COC(=O)c1ccc(S(C)(=O)=O)c([N+](=O)[O-])c1` (stereo not drawn)?
Pin1 inh: 2%

Results for C/C=C\C=C/C(=O)Nc1cccc(C2=NOC3(C2)C[C@@H](C(N)=O)N(C(=O)c2ccc(Cl)cc2)C3)c1 (stereo partly drawn) ?
Pin1 inh: 9%; PKM2 act: inconclusive; PTAP TSG101 blk: -3%; AT treatment: inconclusive

Results for CNC(=S)N1CCN(S(=O)(=O)c2ccc3ccccc3c2)CC1 ?
Pin1 inh: -2%; PKM2 act: 20µM*; PTAP TSG101 blk: -6%; AT treatment: 7%

How did FC(F)(F)c1cccc(-c2nnn3c2nc(NC2CCCCC2)c2ccccc23)c1 do in these assays?
Pin1 inh: -9%

How did O=C(CNC(=O)c1ccccc1)N[C@H](C(=O)Nc1cc(C(F)(F)F)ccc1Cl)c1ccccc1 do in these assays?
Pin1 inh: 12%

How did C[C@H](NC(N)=O)C(=O)N1CCN(S(=O)(=O)c2ccc3ccccc3c2)CC1 do in these assays?
Pin1 inh: 0%; PKM2 act: inconclusive; PTAP TSG101 blk: -3%; AT treatment: 9%

Results for CC1CC(C)CN(CCCNC(=O)c2cn(C)c3ccc(S(=O)(=O)N4CCCC4)cc3c2=O)C1 (stereo not drawn) ?
Pin1 inh: -1%; PKM2 act: 6%; PTAP TSG101 blk: -5%; AT treatment: 40µM*

Results for O=C(c1ccc(NS(=O)(=O)c2cccs2)cc1)N1CCN(c2ccccc2Cl)CC1 ?
Pin1 inh: 17%; PKM2 act: 6.3µM*; PTAP TSG101 blk: -1%; AT treatment: -4%
